# Most compounds without a hit are left out; they make up all but 12% or so of the library.
# Lmaj promast – Leishmania major promastigote growth inhibition | 200,000 tested, 9% active | inhibition, % at 10 µM | Leishmania major promastigotes, resazurin fluorescence viability; in the data active means inhibition above about 50%;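 further: promastigotes grown with compound for 44 hours at 28 °C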
# Arbovirus inh – blocks arbovirus infection | 200,000 tested, 0.37% active | inhibition, % at 10 µM | arbovirus infection cell-based antiviral screen; in the data active means inhibition above about 30%
# CHOP inhibitor – CHOP inhibition in unfolded protein response; 220,000 tested, 3.8% active; inhibition, % at 10 µM; CHO-K1 CHOP-promoter luciferase, tunicamycin-induced, 15-18 h;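 active means compounds that reduced the stress-induced luciferase reporter signal by more than about 70% of percent inhibition, limit read from the data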;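 further: 0% = tunicamycin plus vehicle and 100% = wells without tunicamycin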
# WT yeast gro inh – growth inhibition of WT yeast, mitochondrial fusion screen | inhibition, % at 10 µM | 190,000 tested, 2.1% active | mitochondrial fusion phenotypic screen, WT strain | AID 1362; in the data active means inhibition above about 58%; tested in S. cerevisiae
# The depositor's hits bear a star; . = no result shown.
SMILES,Lmaj promast,Arbovirus inh,CHOP inhibitor,WT yeast gro inh
CCC(C)(C)n1nnnc1C(c1cccnc1)N1CCC(Cc2ccccc2)CC1 (configuration not stated),90*,3,16,-89
COc1ccccc1N1CCc2c(C)nc3c(OC)cccc3c21,89*,-24,9,-15
CCOC(=O)c1ccc(S(=O)(=O)N2CCN(C(=O)CSc3nc4ccccc4o3)CC2)cc1,-4,19,35,6
Cn1c(=O)oc2cc(S(=O)(=O)N3CCN(Cc4ccc5c(c4)OCO5)CC3)ccc21,76*,5,40,6
CCc1ccc(Nc2nc(N)nc(CSc3nnnn3-c3ccccc3)n2)cc1,31,-1,88*,-18
Brc1ccc(-c2ccc(/C=N/Nc3nc4ccccc4[nH]3)o2)cc1,80*,4,13,81
CCOc1ccccc1Nc1nc(-c2sc(NC(=O)c3ccccc3)nc2C)cs1,100*,-13,32,11
Cc1ccc(C(C)C)c(OCC(O)CN2CCOCC2)c1 (configuration not stated),88*,11,21,-2
Cc1cc(CNC(=O)C(C)n2nc(C)c([N+](=O)[O-])c2C)c2ccccc2n1 (configuration not stated),-2,9,-2,0
O=[N+]([O-])c1ccc(/C=N/NC(=S)Nc2ccccc2C(F)(F)F)o1,19,4,27,14
CCn1c(SCC(=O)Nc2cccc(C)n2)nc2c1c(=O)n(C)c(=O)n2C,1,0,2,-12
O=C(c1cccs1)N1N=C(c2ccccc2)CC1c1ccccc1 (configuration not stated),6,-23,78*,67*
O=C(CSc1nnnn1-c1cccc2ccccc12)Nc1ccc(N2CCOCC2)c(Cl)c1,5,-17,71*,12
O=C(CC1SC(=Nc2ccc(OC(F)F)cc2)N(CCN2CCOCC2)C1=O)Nc1ccc(F)cc1F (configuration not stated),62*,-4,27,-3
CC(C)c1cc(C(=O)O)c2cnn(C(C)C)c2n1,.,.,7,.
COC(=O)CSc1nc(C)c(Oc2ccccc2)c(=O)[nH]1,-3,5,30,7
Cc1cccc(N2C(=N)SCC2=O)c1C,54*,1,22,-4
CCOC(=O)c1c(-c2ccccc2)csc1NC(=O)CSc1ccccc1,1,12,11,-8
COc1ccc(-n2c3c(cc(C(=O)NNc4ccccc4C)c2=O)C(=O)CC(C)(C)C3)cc1,47,-20,-10,7
CC(C)CN(CCCNC(=O)CN1C(=O)COc2ccc(S(=O)(=O)N3CCCC3)cc21)CC(C)C,-4,-3,28,4
O=c1c(CN2CCN(Cc3ccccc3)CC2)coc2ccc(Cl)cc12,76*,-2,6,10
CC(C)CC(COCc1ccc(Cl)cc1)N1CCN(C(=O)c2ccc(Cl)cc2Cl)CCC1=O (configuration not stated),48,-21,21,42
CCOc1cc2nc(-c3ccc(OC)c(OC)c3)nc(NCCCN3CCOCC3)c2cc1OC,54*,17,-58,-9
Cc1ccc(N2CCN(C(=O)N3CCCC3)CC2)cc1Cl,-5,4,21,-4
O=C(Nc1ccc(F)cc1F)c1cc(=O)n(-c2ccccc2)c(=O)[nH]1,7,0,9,1
SMILES,Lmaj promast,Arbovirus inh,CHOP inhibitor,WT yeast gro inh
CC1Cc2ccccc2N1CC(=O)NC(=O)NC1CCCCC1 (configuration not stated),92*,12,40,-5
[O-]/C(=C(\C(=S)NCCN1CCOCC1)[n+]1ccccc1)c1ccc(Cl)s1,1,2,1,-9
COc1ccc2c(c1)c(C(O)CN1CCN(Cc3ccc4c(c3)OCO4)CC1)c(C)n2C (configuration not stated),12,-2,-14,0
CCCCCC1=NN2C(=O)CC(=O)N=C2S1,.,.,11,.
Cc1c(N2C(=O)CSC2c2ccc(F)cc2)c(=O)n(-c2ccccc2)n1C (configuration not stated),.,.,9,.
Cc1cccc2cc3c(N)c(C(=O)Nc4ccc(N5CCOCC5)cc4)sc3nc12,18,2,51,2
Cc1cccc(OCCOc2ccccc2C=C(C#N)C#N)c1,94*,20,-60,9
Cc1ccc(Cl)cc1Nc1nc(-c2sc(NC(=O)c3ccccc3)nc2C)cs1,50*,-22,32,-8
Cc1nc2sccc2c(=O)n1-c1cccc(Cl)c1,-2,11,3,-20
O=C1Nc2ccc(Br)cc2C1=Nc1ccc(-c2nnc3n2CCCCC3)cc1,74*,-1,-17,-3
COC(=O)c1ccc(/C=N/Nc2nc(N3CCCCC3)nc(N3CCCCC3)n2)cc1,78*,-2,13,15
CCOc1ccccc1N1CCN(C(=O)CC(C)(C)C)CC1,0,4,7,-7
Cc1ccc(C(C)C)cc1OCCCCN1CCCC1,99*,-22,16,32
O=C(CCCSc1nc2ccccc2[nH]1)Nc1nnc(C2CC2)s1,-1,-1,10,-8
O=C(Cc1c2ccccc2nc2ccccc12)c1ccccc1,-2,-7,16,3
Cc1ccc2[nH]c(C)c(CCNC(=O)c3cc4cc([N+](=O)[O-])ccc4oc3=O)c2c1,-9,-3,89*,-12
CCOC(=O)c1cnc2c(OC)cccc2c1N1CCN(c2ccccc2OC)CC1,63*,-2,31,55
CCOc1ccccc1N1Cc2cc(C)c(C)cc2C1,-4,12,16,21
Cc1ccccc1OCCCCCn1ccnc1,100*,7,14,4
COc1ccc(-c2c(C#N)c(N)nc(Sc3ccc(Cl)cc3)c2C#N)cc1,.,.,74*,.
CC(=O)Nc1cccc(N/C=C(\C=O)c2nc3ccccc3o2)c1,-8,-1,-43,-7
COc1ccc(-c2nc(C#N)c(NCc3cccnc3)o2)cc1OC,96*,1,4,-24
CSc1cccc(NC(=S)N2CCC(N(C)C3CCCCCC3)CC2)c1,88*,0,8,6
CCOc1ccc(Oc2nc(N(CC)CC)nc(N3CCOCC3)n2)nn1,-6,-6,-4,3
CN(C)c1ccc(C(=O)N2CCCC2)cc1,-12,1,-1,-6
